The results in this text go back to PubChem BioAssay (NCI).

Structures are written as SMILES. This is part of a sample that, as a whole, favours compounds with a hit. Of some 83,000 tested, about 20% had one in any assay.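 In brief: 96-well plates, 48 h treatment, single concentration, percent growth endpoint.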 A number with no mark means an inactive call. Calls of active or inactive are those of the source. How the source made its calls: active means growth percent below 10; inactive means the rest.

The first assay concerns MDA-MB-231 breast. The experiment in a line: NCI-60 one-dose screen, 48 h (100 = growth as untreated, 0 = no growth, -100 = all killed). The following applies: 10 µM unless noted.
For the compound `ClCCN(CCCl)C(c1ccccc1)c1ccc(Cl)cc1` (configuration not stated), the growth was 75.7%.

With `CCCCn1cc(C(=O)/C(C#N)=C/c2cc3ccccc3nc2Cl)c2cc(OC)ccc21`, the growth is 87.8%.

As for `CCCCNCCc1ccccn1`, the growth was 114%.

Turning to `CC(=O)C1C(=O)N(C)C(=O)N(C)C1=O`, the growth is 117%.

On to `CC1(C)N=C(N)N=C(N)N1c1cccc(C(=O)Nc2cccc(S(=O)(=O)F)c2)c1`, for which the growth was 113%.

On to `C[C@]12CC[C@@H]3C4=C(CC[C@H]3[C@@H]1CC[C@@H]2O)CC(=O)CC4`, for which the growth was 103%.

As for `Oc1ccccc1OB(Oc1ccccc1O)N(CCCl)CCCl`, the growth is 71%.

Take `NC(Cc1ccc2c(c1)OCO2)c1ccc2c(c1)OCO2` (configuration not stated): the growth was 107%.

Turning to `COc1ccc(-c2ccc(OC)c(OC)c2OC)cc1`, the growth was 43.8%.

As for `CC1(C)N=C(N)N=C(N)N1c1ccc(CCCCc2ccc(S(=O)(=O)F)cc2)c(Cl)c1`, the growth was 34.3%.

For `COc1ccc(C2=NN(c3ccccc3)C(c3sc(N(CCCl)CCCl)nc3Cl)C2)cc1` (configuration not stated), the growth was 68.4%.

Take `N#CC1c2ccccc2C=CN1C(=O)c1ccc(N(CCCl)CCCl)cc1` (configuration not stated): the growth is 92.9%.

On to `CSc1ccccc1NP1(=O)OCC(C)([N+](=O)[O-])CO1` (configuration not stated), for which the growth is 105%.

Consider `Cc1ccc(N)cc1[As]=[As]c1cc(N)ccc1C` (configuration not stated), for which the growth is -92.6% (active).

Consider `C/C(=N/OC(=O)N(C)C)c1cc(Cl)ccc1Cl`, for which the growth was 111%.

Regarding `CCC(C)[C@H]1O[C@]2(C=C[C@@H]1C)C[C@@H]1C[C@@H](C/C=C(\C)[C@@H](OC3C[C@H](OC)C(O[C@H]4C[C@H](OC)[C@@H](O)[C@H](C)O4)[C@H](C)O3)[C@@H](C)/C=C/C=C3\CO[C@@H]4[C@H](O)C(C)=C[C@@H](C(=O)O1)[C@]34O)O2` (some centres not stated), the growth was -58.2% (active).

Regarding `CC1(C)N=C(N)N=C(N)N1c1ccc(CCCCc2ccc(S(=O)(=O)F)cc2)cc1`, the growth is 46.7%.

Regarding `Cc1ccc(C(=O)C2CN(C)CCC2(O)c2ccc(C)cc2)cc1` (configuration not stated), the growth is 116%.

For `O=S(=O)(O)c1ccc(-c2ccc([As](=O)(O)O)cc2)cc1`, the growth is 104%.

Regarding `O=C1NC(=O)C(CN2C(=O)C3(c4ccccc42)[C@H](Cl)C(=O)N3c2ccccc2)C(=O)N1` (some centres not stated), the growth is 51.4%.

Consider `O=[N+]([O-])c1cc([N+](=O)[O-])c(Cl)c(Cl)c1Cl`, for which the growth is 22.3%.

On to `C=CCC1(CC)C(=O)NC(=S)NC1=O`, for which the growth is 109%.

For `C/C(=N/OC(=O)N(C)C)c1ccc(Cl)cc1Cl`, the growth is 116%.

With `CCC[CH2][Sn]([CH2]CCC)([CH2]CCC)[O]C(=O)CC`, the growth is -79.4% (active).

As to `O=C(NCc1ccc([N+](=O)[O-])cc1)Nc1ccc(S(=O)(=O)F)cc1`, the growth was 80.4%.

`n1nc(-c2nonc2-c2nn[nH]n2)n[nH]1`: the growth is 105%.

Take `CNC(=O)Oc1ccccc1-c1ccccc1`: the growth was 114%.

In the case of `CC1(C)N=C(N)N=C(N)N1c1ccc(OCCCCOc2ccc(S(=O)(=O)F)cc2)c(Cl)c1`, the growth is 38.3%.

For `CCCCOC(=O)c1ccccc1C(=O)O.CCCCOC(=O)c1ccccc1C(=O)O.[Cu+2]`, the growth is 124%.

As to `O=[N+]([O-])c1ccc2cnn(CSP(=S)(c3ccccc3)c3ccccc3)c2c1`, the growth is 51.8%.

With `NC(=O)C(Cl)Cl`, the growth was 111%.

Take `CCN(CC)c1ccc(C=C2C(=O)NC(=S)NC2=O)cc1`: the growth was 93.7%.

Regarding `Clc1ccc(SSC(Cl)(Cl)Cl)cc1`, the growth is 116%.

As for `[O]=[Sn]([CH]1CCCCC1)[CH]1CCCCC1`, the growth was -78.3% (active).

For `ClCCN(CCCl)c1nc(Cl)c(C2CC(c3ccccc3)=NN2c2ccccc2)s1` (configuration not stated), the growth was 88.1%.

For the compound `CC(=O)C1CCC2C3CC=C4CC(OC(=O)Cc5ccc(N(CCCl)CCCl)cc5)CCC4(C)C3CCC12C` (configuration not stated), the growth is 112%.

Turning to `Cc1ccccc1O`, the growth was 115%.

Consider `O=[N+]([O-])c1ccccc1N1CCNCC1`, for which the growth was 114%.

For `CC(=O)Nc1ccc(C=C2C(=O)NC(=O)NC2=O)cc1`, the growth was 104%.

The subject of another assay is RXF 393 renal. The description is as above. The conditions noted are these: 10 µM unless noted.
With `ClCCN(CCCl)C(c1ccccc1)c1ccc(Cl)cc1` (configuration not stated), the growth was 88.4%.

Turning to `CCCCNCCc1ccccn1`, the growth is 113%.

Consider `CC(=O)C1C(=O)N(C)C(=O)N(C)C1=O`, for which the growth is 107%.

Consider `CC1(C)N=C(N)N=C(N)N1c1cccc(C(=O)Nc2cccc(S(=O)(=O)F)c2)c1`, for which the growth is 92.2%.

As for `C[C@]12CC[C@@H]3C4=C(CC[C@H]3[C@@H]1CC[C@@H]2O)CC(=O)CC4`, the growth was 100%.

For `Oc1ccccc1OB(Oc1ccccc1O)N(CCCl)CCCl`, the growth is 94.9%.

On to `COc1ccc(-c2ccc(OC)c(OC)c2OC)cc1`, for which the growth was 11.2%.

In the case of `CC1(C)N=C(N)N=C(N)N1c1ccc(CCCCc2ccc(S(=O)(=O)F)cc2)c(Cl)c1`, the growth is 43.1%.

On to `COc1ccc(C2=NN(c3ccccc3)C(c3sc(N(CCCl)CCCl)nc3Cl)C2)cc1` (configuration not stated), for which the growth was 110%.

With `N#CC1c2ccccc2C=CN1C(=O)c1ccc(N(CCCl)CCCl)cc1` (configuration not stated), the growth was 89.7%.

Take `CSc1ccccc1NP1(=O)OCC(C)([N+](=O)[O-])CO1` (configuration not stated): the growth is 97.6%.

In the case of `C/C(=N/OC(=O)N(C)C)c1cc(Cl)ccc1Cl`, the growth was 102%.

Turning to `CC1(C)N=C(N)N=C(N)N1c1ccc(CCCCc2ccc(S(=O)(=O)F)cc2)cc1`, the growth was 43.2%.

As to `Cc1ccc(C(=O)C2CN(C)CCC2(O)c2ccc(C)cc2)cc1` (configuration not stated), the growth was 128%.

As to `O=S(=O)(O)c1ccc(-c2ccc([As](=O)(O)O)cc2)cc1`, the growth is 117%.

Consider `O=C1NC(=O)C(CN2C(=O)C3(c4ccccc42)[C@H](Cl)C(=O)N3c2ccccc2)C(=O)N1` (some centres not stated), for which the growth is 65.5%.

`O=[N+]([O-])c1cc([N+](=O)[O-])c(Cl)c(Cl)c1Cl`: the growth was -86.2% (active).

Consider `C=CCC1(CC)C(=O)NC(=S)NC1=O`, for which the growth was 110%.

`C/C(=N/OC(=O)N(C)C)c1ccc(Cl)cc1Cl`: the growth was 112%.

With `O=C(NCc1ccc([N+](=O)[O-])cc1)Nc1ccc(S(=O)(=O)F)cc1`, the growth was 59.9%.

On to `n1nc(-c2nonc2-c2nn[nH]n2)n[nH]1`, for which the growth is 93.7%.

Take `CNC(=O)Oc1ccccc1-c1ccccc1`: the growth is 120%.

On to `CC1(C)N=C(N)N=C(N)N1c1ccc(OCCCCOc2ccc(S(=O)(=O)F)cc2)c(Cl)c1`, for which the growth was 27.9%.

Turning to `CCCCOC(=O)c1ccccc1C(=O)O.CCCCOC(=O)c1ccccc1C(=O)O.[Cu+2]`, the growth was 116%.

Regarding `O=[N+]([O-])c1ccc2cnn(CSP(=S)(c3ccccc3)c3ccccc3)c2c1`, the growth is 70.1%.

As for `CCN(CC)c1ccc(C=C2C(=O)NC(=S)NC2=O)cc1`, the growth was -22.3% (active).

Turning to `Clc1ccc(SSC(Cl)(Cl)Cl)cc1`, the growth is 112%.

Take `[O]=[Sn]([CH]1CCCCC1)[CH]1CCCCC1`: the growth is -99% (active).

Turning to `ClCCN(CCCl)c1nc(Cl)c(C2CC(c3ccccc3)=NN2c2ccccc2)s1` (configuration not stated), the growth was 94.2%.

With `CC(=O)C1CCC2C3CC=C4CC(OC(=O)Cc5ccc(N(CCCl)CCCl)cc5)CCC4(C)C3CCC12C` (configuration not stated), the growth is 108%.

For the compound `Cc1ccccc1O`, the growth was 102%.

Regarding `O=[N+]([O-])c1ccccc1N1CCNCC1`, the growth is 121%.

As to `CC(=O)Nc1ccc(C=C2C(=O)NC(=O)NC2=O)cc1`, the growth was 118%.
